From PubChem BioAssay (Tox21)
Inconclusive results are not listed. Active and inactive are the calls of the source. Unless noted, calls come from the whole dose curve; as a rule, active = well fitted curve in the direction sought with a large enough effect in the repeat runs; inconclusive = weak or mixed curves; inactive = no such curve, though single readings can be large; an effect the other way counts as inactive or inconclusive.

Key:
[1] = qHTS assay for small molecule agonists of the p53 signaling pathway (AID 651631; calls by dose curve; note: nearly all actives have a fitted effect of over 15% in size; note: potency is the fitted concentration of half-maximal effect)
Procedure, shortened: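 p53RE-bla HCT-116 cells; compounds 16 h, 37 °C; LiveBLAzer B/G FRET substrate 2 h RT; fluorescence intensity read-out, qHTS format.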

[2] = qHTS assay for small molecules that induce genotoxicity in human embryonic kidney cells expressing luciferase-tagged ATAD5 (AID 651632); note: nearly all actives have a fitted effect of over 15% in size; note: potency is the fitted concentration of half-maximal effect
Procedure, shortened: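 Luminescence read-out: after 16 hr compound exposure at 37C, ATAD5-luciferase HEK293T cells received Amplite, 30 min RT, then CCD imaging. A rise in signal marks genotoxic stress.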

[3] = qHTS assay for small molecule agonists of the p53 signaling pathway - cell viability (AID 651633; calls by dose curve; note: nearly all actives have a fitted effect of over 30% in size; note: potency is the fitted concentration of half-maximal effect)
Procedure, shortened: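 p53RE-bla cells were treated with compound for 16 hours at 37 C. Cytotoxicity was then measured as CellTiter-Glo luminescence after 30 min at room temperature.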

[4] = qHTS assay for small molecules that induce genotoxicity in human embryonic kidney cells expressing luciferase-tagged ATAD5 - cell viability (AID 651634; calls by dose curve; note: nearly all actives have a fitted effect of over 25% in size)
Procedure, shortened: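 HEK293T ATAD5-luc cells, 2,000/well; compound 15.5 hr, 37C/5% CO2; CellTiter-Fluor 30 min, 37C; fluorescence read.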

[5] = qHTS assay to test for compound auto fluorescence at 590 nm (red) in HepG2 cells (AID 720674)
Procedure, shortened: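 HepG2 cells, 2,000 per well in MEM with 10% FBS, attached overnight at 37 C, then got 23 nL compound or DMSO. After 1 hr at 37 C, 5% CO2, red fluorescence was read at 540/590 nm against Rose Bengal sodium as reference.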

[6] = qHTS assay to test for compound auto fluorescence at 535 nm (green) in HepG2 cells (AID 720675)
[7] = qHTS assay to test for compound auto fluorescence at 460 nm (blue) in HEK293 cells (AID 720678)
Procedure, shortened: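 HEK293 cells (2,000 per well, medium with 10% dialyzed FBS) attached for 4-5 hr at 37C, then received compound and stood overnight at 37C, 5% CO2. Blue fluorescence was read at Ex/Em 405/460 nm and expressed relative to triamterene.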

[8] = qHTS assay to test for compound auto fluorescence at 590 nm (red) in HEK293 cells (AID 720679)
Procedure, shortened: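 HEK293 cells (2,000/well, medium with 10% dialyzed FBS) attached for 4-5 hr at 37C, received 23 nL compound and were incubated overnight at 37C, 5% CO2. Red fluorescence was then read at 540/590nm Ex/Em, referenced to Rose Bengal sodium.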

[9] = qHTS assay for small molecule disruptors of the mitochondrial membrane potential - cell viability (AID 720634; calls by dose curve;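 note: human HepG2 liver cancer cells; series mostly up to about 83 µM; nearly all actives have a fitted effect of over 20% in size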)
Procedure, shortened: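 Luminescence from CellTiter-Glo (ATP content) gave viability in HepG2 cells, read in the same wells as the MMP dye assay after 1 hr compound exposure at 37 C.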

[10] = qHTS assay for small molecule disruptors of the mitochondrial membrane potential (AID 720635); note: potency is the fitted concentration of half-maximal effect
Procedure, shortened: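 HepG2 cells exposed to compound 1 hr at 37C, then Mito-MPS dye 30 min. Ratio read of aggregate (540/590 nm) versus monomer (490/535 nm) fluorescence.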
% is set by controls: 0 for no effect and ±100 for the full control effect.

OCCCO
inactive: Potency [1] | Potency [2] | Potency [3] | Potency [4] | outcome [5] | outcome [6] | Potency [7] | outcome [8]

O=C(Cl)c1cc(Cl)cc(Cl)c1
inactive: Potency [1] | Potency [2] | Potency [3] | Potency [4] | Potency [9] | outcome [5] | outcome [6] | Potency [7] | outcome [8]

CC(C)(C)NCC(O)COc1ccc(NC(=O)NC2CCCCC2)cc1 (stereo not given)
inactive: Potency [1] | Potency [2] | Potency [3] | Potency [4] | outcome [5] | outcome [6] | Potency [7] | outcome [8]

[O-][n+]1ccc(Cl)cc1
inactive: Potency [1] | Potency [2] | Potency [3] | Potency [4] | Potency [9] | outcome [5] | outcome [6] | Potency [7] | outcome [8]

CCCCOc1ccc(N)cc1
inactive: Potency [1] | Potency [2] | Potency [3] | Potency [4] | Potency [9] | outcome [5] | outcome [6] | Potency [7] | outcome [8]

Nc1ccc(-c2ccc(F)cc2)cc1
inactive: Potency [1] | Potency [3] | Potency [4] | Potency [9] | outcome [5] | outcome [6] | Potency [7] | outcome [8]

COc1cccc([C@H](O)C2CCN(CCc3ccc(F)cc3)CC2)c1OC
inactive: Potency [1] | Potency [2] | Potency [3] | Potency [4] | Potency [9] | outcome [5] | outcome [6] | Potency [7] | outcome [8]

O=C(OCCCCCOC(=O)c1ccccc1)c1ccccc1
inactive: Potency [1] | Potency [2] | Potency [3] | Potency [4] | Potency [9] | outcome [5] | outcome [6] | Potency [7] | outcome [8]

O=C(OCCOCCOCCOC(=O)c1ccccc1)c1ccccc1
inactive: Potency [1] | Potency [2] | Potency [3] | Potency [4] | Potency [9] | outcome [5] | outcome [6] | Potency [7] | outcome [8]

COc1ccc(C(=O)Nc2ccccc2)cc1[N+](=O)[O-]
active: Potency [10] 2.75 µM
inactive: Potency [1] | Potency [2] | Potency [3] | Potency [4] | outcome [5] | outcome [6] | Potency [7] | outcome [8]

Cc1c(Nc2ncccc2C(=O)O)cccc1C(F)(F)F
active: Potency [10] 9.02 µM
inactive: Potency [1] | Potency [2] | Potency [4] | Potency [9] | fluorescence, relative to Rose Bengal [5] 0.539% [at 18.6 µM] | fluorescence, % of fluorescein control [6] -0.0599% [at 18.6 µM] | fluorescence, % of triamterene [7] 0.0756% [at 18.6 µM] | fluorescence, % of fluorescent control [8] 0.0414% [at 18.6 µM]

CCc1ccc2c(c1)C(=O)c1ccccc1C2=O
inactive: Potency [1] | Potency [3] | Potency [4] | outcome [5] | outcome [6] | Potency [7] | outcome [8]
active: Potency [2] 12.2 µM | Potency [10] 13.7 µM

CC(CCl)OC(C)CCl (stereo not given)
inactive: Potency [1] | Potency [2] | Potency [4] | Potency [9] | Potency [10] | outcome [5] | outcome [6] | Potency [7] | outcome [8]

CC(C)CCCCCOC(=O)CS
inactive: Potency [1] | Potency [2] | Potency [3] | Potency [4] | Potency [9] | outcome [5] | outcome [6] | Potency [7] | outcome [8]

C=C[Si]1(C)O[Si](C)(C=C)O[Si](C)(C=C)O[Si](C)(C=C)O1 (stereo not given)
inactive: Potency [1] | Potency [2] | Potency [3] | Potency [4] | outcome [5] | outcome [6] | Potency [7] | outcome [8]

COC(=O)Cc1cccc2ccccc12
inactive: Potency [1] | Potency [2] | Potency [3] | Potency [4] | Potency [9] | outcome [5] | outcome [6] | Potency [7] | outcome [8]

CCOc1cc(OCC)c(C(C)=O)cc1OCC
inactive: Potency [1] | Potency [2] | Potency [3] | Potency [9] | outcome [5] | outcome [6] | Potency [7] | outcome [8]

O=C1c2ccccc2C(=O)C1c1ccc2ccccc2n1
inactive: Potency [1] | Potency [3] | Potency [4] | outcome [5] | outcome [6] | Potency [7] | outcome [8]
active: Potency [2] 0.0762 µM | Potency [10] 0.34 µM

CC1(COc2ccc(CC3SC(=O)NC3=O)cc2)CCCCC1 (stereo not given)
active: Potency [1] 33.5 µM | Potency [3] 26.6 µM | Potency [10] 6.68 µM
inactive: Potency [2] | outcome [5] | outcome [6] | Potency [7] | outcome [8]

CCn1nc(Cc2ccccc2)cc1C1CCN(C[C@H]2C[C@H](N(C)[C@@H](C(=O)O)C(C)C)C[C@@H]2c2cccc(F)c2)CC1
inactive: Potency [1] | Potency [2] | Potency [3] | Potency [4] | Potency [9] | outcome [5] | outcome [6] | Potency [7] | outcome [8]

Cc1ccc2c(Cl)cc(Cl)c(O)c2n1
inactive: outcome [5] | outcome [6] | Potency [7] | outcome [8]
active: Potency [1] 2.37 µM | Potency [2] 5.96 µM | Potency [3] 0.944 µM | Potency [10] 9.44 µM

CC(=O)Nc1ccccc1O
inactive: Potency [1] | Potency [3] | Potency [4] | Potency [9] | outcome [5] | outcome [6] | Potency [7] | outcome [8]

CCCCCCCCOCCCN
inactive: Potency [1] | Potency [2] | Potency [4] | Potency [9] | outcome [5] | outcome [6] | Potency [7] | outcome [8]

CCCOC(C)=O
inactive: Potency [1] | Potency [2] | Potency [4] | Potency [9] | outcome [5] | outcome [6] | Potency [7] | outcome [8]

CC/C=C/CCO
inactive: Potency [1] | Potency [2] | Potency [3] | Potency [4] | Potency [9] | outcome [5] | outcome [6] | Potency [7] | outcome [8]
